Each structure is given as a SMILES string. Inconclusive results are not listed. Calls of active or inactive are those of the source. The call rests on the fitted dose curve; in most records, active means well fitted inhibition curve with a large enough effect in the main read-out, with a control signal flat (not every such curve was filed as active); inconclusive means small, poorly fitted or top-dose-only effect, or effect the other way, or a change in a side signal; inactive means no such curve, though single readings can be large or run the other way.

Data on 20 compounds can be found in PubChem BioAssay (NCATS).
Potency means the concentration at half of the fitted maximal effect.

The experiment is described as follows: Nrf2 qHTS screen for inhibitors: Validation (AID 493153).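 On activity change, negative = inhibition: A549 cells with ARE-driven firefly luciferase reporter reporting Nrf2 activity; % of control where 0% means no effect.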 The settings on record: A549 ARE-Fluc reporter, 18-24 h; Potency: luciferase luminescence; viability change: measured here: cytotoxicity max response; luciferase luminescence, at 46.1 µM (top of the series); activity change, negative = inhibition: at the top concentration. An excerpt:
NIH Molecular Libraries Probe Production Network [MLPCN] NIH Chemical Genomics Center [NCGC] MLPCN Grant: R03-MH092170-01 Assay Provider: Shyam Biswal, Johns Hopkins University Assay Overview: Nrf2 is a transcription factor that maintains cellular redox homoestasis and protects cells from xenobiotics. Nrf2 binds to the antioxidant response element (ARE) to induce gene expression of a broad spectrum of genes that encode for antioxidants. […] Finding a small molecule that act as an inhibitor of Nrf2 function would represent a novel therapeutic target that could lead to improvement in survival of patients undergoing chemo- and/or radio- therapy. 1. Shibata, T., et al., Genetic Alteration of Keap1 Confers Constitutive Nrf2 Activation and Resistance to Chemotherapy in Gallbladder Cancer. Gastroenterology, 2008. 2. Sjoblom, T., et al., The consensus coding sequences of human breast and colorectal cancers. Science, 2006. 314(5797): p. 268-74.
Assay Protocol Summary: A concentration-response assay was performed with A549 ARE_Fluc cells which are suspended in 5% FBS OPTI-MEM. Five uL were dispensed into 1536-well white TC-treated plate using the Kalypsys dispenser to achieve a density of 5000 cells/well in all columns except column 1. The plate is incubated at 37deg C at 5% CO2 for 2 hours before 23 nL of compounds are added with the Kalypsys pin tool equipped with a 1,536-pin array containing 10-nL slotted pins (FP1S10, 0.457-mm diameter, 50.8 mm long; V&P Scientific). The control compounds Budesonide and Staurosporine are both added at a concentration of 2mM and Budesonide is also added as a 1:10 titration, starting at 200uM, to achieve dose-response. After an 18-24 hour incubation at 37deg C at 5% CO2, 5ul of medium is added to column 1. Afterwards 1ul of 5x of CellTiter-Fluor (Promega) is added to every well. The plate is then incubated at 37deg C at 5% CO2 for 30 minutes before they are read on the ViewLux (Perkin Elmer) for a fluorescent read Ex=405(10)/Em=525(10) for a 3 second exposure, 2x binning, and high gain. Then 3 uL of 3x BugLite is dispensed into all wells and the plate is incubated at ambient room temperature for 15 minutes. Afterwards another ViewLux read is performed using the clear filter to get a luminescent read with the settings of 40 second exposure, 2x binning, and high gain. Cytotoxicity is assessed through the first fluorescent read and then biochemical activity against Nrf2 is measured in the luminescent read.
On to `CN(C)CCOC(C)(c1ccccc1)c1ccccn1` (stereo not given), for which the viability change is -4.35% and the “activity change, negative = inhibition” value is -2.2% (inactive).
The corresponding values for `CN(C)CCCN1c2ccccc2CCc2ccccc21` are -5.46% and 4.64% (inactive).
`CC1=C(CC(=O)O)c2cc(F)ccc2/C1=C\c1ccc(S(C)(=O)=O)cc1`: the “activity change, negative = inhibition” value is -1.79% (inactive) and the viability change is -17.2%.
Consider `C[C@](N)(Cc1ccc(O)cc1)C(=O)O`, for which the viability change was 3.53% and the “activity change, negative = inhibition” value was 0.45% (inactive).
Consider `CNCCC(Oc1ccc(C(F)(F)F)cc1)c1ccccc1` (stereo not given), for which the viability change was 3.02% and the “activity change, negative = inhibition” value was 2.75% (inactive).
For `C[C@]12C[C@H](O)[C@H]3[C@@H](CCC4=CC(=O)CC[C@@]43C)[C@@H]1CC[C@@H]2C(=O)CO`, the Potency was 6.51 µM (active) and the viability change is -3.09%.
In the case of `O=C1N=C(O)CN1/N=C/c1ccc(-c2ccc([N+](=O)[O-])cc2)o1`, the viability change is -12.1% and the “activity change, negative = inhibition” value is -10.7% (inactive).
With `CSc1ccc2c(c1)C(N1CCN(C)CC1)Cc1ccccc1S2` (stereo not given), the “activity change, negative = inhibition” value is 2.65% (inactive) and the viability change is -13.4%.
With `CC1=C(/C=C/C(C)=C/C=C/C(C)=C/C(=O)O)C(C)(C)CCC1`, the “activity change, negative = inhibition” value was 24.5% (inactive) and the viability change was -3.39%.
The corresponding values for `CC(C)(C)[C@]1(O)CCN2C[C@H]3c4ccccc4CCc4cccc(c43)[C@@H]2C1` are 7.26% (inactive) and -7.91%.
The corresponding values for `N=c1c[n+](N2CCOCC2)[n-]o1` are 9.67% (inactive) and 0.362%.
As for `C#CCN(C)Cc1ccccc1`, the “activity change, negative = inhibition” value is 14.1% (inactive) and the viability change came out at 1.01%.
For the compound `CN(C)CC[C@@H](c1ccc(Cl)cc1)c1ccccn1`, the “activity change, negative = inhibition” value is -3.1% (inactive) and the viability change was 8.9%.
Take `CCCn1cnc2c1c(=O)n(CCCCC(C)=O)c(=O)n2C`: the “activity change, negative = inhibition” value is 7.06% (inactive) and the viability change is -13.4%.
The corresponding values for `CN1CCN(C2Cc3ccccc3Sc3ccc(Cl)cc32)CC1` (stereo not given) are -7.62% (inactive) and -10.9%.
The corresponding values for `NC(N)=NCCC[C@H](N)C(=O)O` are 5.66% (inactive) and 3.44%.
The corresponding values for `CCCCCCCCCCCCCCCC(=O)NCCO` are 14.2% (inactive) and -3.02%.
With `CCN(CC)CCNC(=O)c1cc(Cl)c(N)cc1OC`, the “activity change, negative = inhibition” value was 29.5% (inactive) and the viability change was -1.22%.
The corresponding values for `CCN(CC)C(C)CN1c2ccccc2Sc2ccccc21` (stereo not given) are 0% (inactive) and -0.429%.
In the case of `CNCCCC1c2ccccc2C=Cc2ccccc21`, the “activity change, negative = inhibition” value is 6.07% (inactive) and the viability change amounted to 4.24%.
